# PI5P4Ka inh: blocks human PI5P4K alpha kinase activity; PI5P4Kalpha enzyme, ADP-Glo luminescence, 60 min; stronger effect = lower value; max response, %; 1.2% of 330,000 active; active = max response of -50% or lower; inconclusive = between -30% and -50%; inactive = -30% or higher; also: value at the top dose of about 77 µM; % is scaled to controls: 0 for no effect and ±100 for the full control effect
# Target sequence (P48426 whole entry, looked up): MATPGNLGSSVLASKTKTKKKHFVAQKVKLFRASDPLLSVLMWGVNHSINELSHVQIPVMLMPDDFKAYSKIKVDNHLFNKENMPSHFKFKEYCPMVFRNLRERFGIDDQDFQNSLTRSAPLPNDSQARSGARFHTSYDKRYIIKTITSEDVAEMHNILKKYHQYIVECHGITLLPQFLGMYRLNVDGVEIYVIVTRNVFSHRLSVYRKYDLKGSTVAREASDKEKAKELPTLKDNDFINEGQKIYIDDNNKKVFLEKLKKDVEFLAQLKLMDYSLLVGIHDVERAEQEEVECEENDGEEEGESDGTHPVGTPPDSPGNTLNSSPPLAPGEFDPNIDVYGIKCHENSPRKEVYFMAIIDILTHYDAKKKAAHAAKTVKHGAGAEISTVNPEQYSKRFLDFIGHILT
#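 qHTS, 1536-well: enzyme/substrate mix, compound by pin tool, 5 microM ATP final; RT 60 min; ADP-Glo reagents 1 (45 min) then 2 (30 min); luminescence.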
# BAZ2B block: blocks human BAZ2B; Q9UIF8; AlphaScreen BAZ2B-H3K14Ac peptide displacement; Potency, µM (series often up to 114 µM), for inactives: top-dose activity change, negative = inhibition, actives largely listed as inhibitors; 4.4% of 360,000 active; AID 504333; also: potency is read from the fitted curve at half-maximal effect; % is scaled to controls: 0 for no effect and ±100 for the full control effect; nearly all actives have a fitted effect of over 60% in size
#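 Inhibition is scored as reduced AlphaScreen emission. The BAZ2B/b-H3(5-23)K14Ac complex (50 nM each) in PBS pH 7.4, 0.01% Tween-20 meets compound (up to 110 uM) for 30 min at RT before bead addition.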
# JMJD2A Tudor inh: inhibitors of human JMJD2A Tudor domain; AlphaScreen JMJD2A-Tudor / H3K4me3 peptide binding; 4.4% of 390,000 active; O75164; AID 504339; Potency, µM (highest dose often 114 µM), for inactives: top-dose activity change, negative = inhibition, actives largely listed as inhibitors; also: potency is read from the fitted curve at half-maximal effect; % is scaled to controls: 0 for no effect and ±100 for the full control effect; nearly all actives have a fitted effect of over 50% in size
# HP1b chromo inh: inhibitors of HP1-beta chromodomain binding to methylated histone tails; 0.56% of 390,000 active; Potency, µM (highest dose often 114 µM), inactives show at the top dose activity change, negative = inhibition, actives largely listed as inhibitors; AID 540317; AlphaScreen HP1-beta / biotin-H3K9me3 peptide binding; also: potency is read from the fitted curve at half-maximal effect; nearly all actives have a fitted effect of over 70% in size
# Target sequence (P83916 whole entry, looked up): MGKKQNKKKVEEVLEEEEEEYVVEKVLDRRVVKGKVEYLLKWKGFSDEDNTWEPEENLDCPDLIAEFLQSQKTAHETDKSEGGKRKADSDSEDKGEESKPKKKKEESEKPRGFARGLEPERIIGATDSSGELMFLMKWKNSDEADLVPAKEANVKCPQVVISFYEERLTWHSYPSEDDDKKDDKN
#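 AlphaScreen: HP1-beta (50 nM) preformed 30 min with biotin-H3(1-18)K9me3 peptide (50 nM) in PBS pH 7.4, 0.01% Tween-20. Compound added for 30 min at RT, then streptavidin donor/nickel chelate acceptor beads (10 ug/mL) for 30 min.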
# GCN5L2 inh: GCN5L2 (KAT2A) acetyltransferase inhibition | Potency, µM (highest dose often 58.9 µM), without a hit: at the highest dose activity change, negative = inhibition, usual class: inhibitors | Q92830 | GCN5L2 HAT assay, ThioGlo1 CoA-SH fluorescence | AID 504327 | 0.21% of 390,000 active; also: potency is read from the fitted curve at half-maximal effect; % is scaled to controls: 0 for no effect and ±100 for the full control effect
#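 Free CoA generated was detected with ThioGlo1 (50uM) fluorescence at Ex340nm/Em540nm, read immediately and after 20 min at room temperature. Enzyme, 20 nM in HEPES pH 7.5 buffer, saw compounds 15 min before adding 75uM H3(1-25) peptide and 70uM acetyl-CoA.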
# PLK1 PBD inh: PLK1 (human) polo-box domain binding inhibition; Plk1 PBD binding of FITC phosphopeptide, fluorescence polarization; P53350; 2.8% of 360,000 active; Potency, µM, for inactives: max response, negative = inhibition, most hits filed as inhibitors; also: potency is read from the fitted curve at half-maximal effect; series mostly up to about 57 µM; % is scaled to controls: 0 for no effect and ±100 for the full control effect; nearly all actives have a fitted effect of over 65% in size
# * hit, by the source's call; u = inconclusive; x = not tested or not shown; ! = not active in a repeat; [ ] = another dose, or the depositor's remark. Only some compounds are listed: those with a hit (about 7% of all), similar ones and a draw of the others. Unless noted, calls follow the shape of the dose curve; as a rule, active = well fitted curve in the direction sought with a large enough effect; inconclusive = small, poorly fitted or top-dose-only effect, or another doubt; inactive = no such curve, though single readings can be large; an effect the other way counts as inactive or inconclusive.
SMILES,PI5P4Ka inh,BAZ2B block,JMJD2A Tudor inh,HP1b chromo inh,GCN5L2 inh,PLK1 PBD inh
Cc1ccc(C)c(CSc2nnc3[nH]c(=O)cc(C)n23)c1,x,-1%,-7%,31%,2%,x
CC(=O)C[C@@H](O)CC(=O)[C@H]1OC(=O)CCCCCCCCc2ccccc21,3,x,-15%,17%,2%,-14%
COC(=O)/C=C/COc1ccccc1[N+](=O)[O-],-67*,-11%,u,u,-14%,3.4µM*
COc1ccc(C2/C=C\CN(CC(C)C)C(C)C(=O)N2Cc2ccc(F)cc2)cc1 (stereo not drawn),x,x,-8%,44%,x,x
COc1ccc(OC)c(CNC(=O)c2c(C)oc3ncn(C)c(=O)c23)c1,x,6%[57.1 µM],3%,31%,-9%,x
Cc1ccc(CCC(=O)Nc2ccc(CC(=O)O)cc2)o1,-24,-20%,u,-1%,-5%,12µM*
CCCCn1c(NC(=O)c2ccc(Br)o2)c(S(=O)(=O)c2ccccc2)c2nc3ccccc3nc21,x,-2%,-59%,27%,-4%,25µM*
O=C(CCS(=O)(=O)c1ccc(Br)cc1)Nc1cc(F)ccc1F,-15,45µM*,-19%[57.1 µM],32µM*,2%,u
CCOc1ccc(NC(=O)CS(=O)CC(=O)N(CC(=O)NC(C)(C)C)C2CCCC2)cc1 (stereo not drawn),2,1%,-3%,1%,-7%,-11%
O=c1c2ccccc2nnn1CSc1nnc(-c2cccs2)n1Cc1ccccc1,-17,-3%,u,u,-4%,30µM*
CCCn1c(SCC(=O)Nc2nnc(C)s2)nnc1-c1ccoc1C,-20,0%,50µM*,-12%,-6%,27µM*
COc1ccc(C(=O)CSc2nnc(CNC(=O)c3ccc(OC)cc3)n2C)cc1,x,4%,50µM*,15%,0%,-10%
O=C(Nc1cc(-c2nc3ccccc3o2)ccc1Cl)c1ccc(N2CCCCC2)c([N+](=O)[O-])c1,x,u,-24%,-1%,0%,x
CCOc1ccc(CNc2cccc(SC)c2)cc1,13,40µM*,3.2µM*,45µM*,3%,-7%
CC1(C)Cc2c(sc3ncn4c(=S)[nH]nc4c23)CO1,-53*,8%,u,u,22µM*,30µM*
O=C(Nc1nnc(-c2cccs2)o1)c1cccc(C(F)(F)F)c1,10,1%,u,4%,-9%,30µM*
CCSc1nc2c(c(=O)[nH]c(=O)n2C)n1CC(O)COc1ccccc1C (stereo not drawn),x,-15%,-3%,-27%,-1%,27µM*
CCc1cnc2c(c1SC(C(C)=O)C(=O)N(C)C)c(=O)n(C)c(=O)n2C (stereo not drawn),x,-30%,28µM*,u,-7%,x
O=C(Cc1c(O)c2ccccc2oc1=O)c1ccc(C(F)(F)F)cc1,-4,8%,-6%,8%,6%,-18%
Cc1ccc(C)c(N2CN(Cc3ccco3)CNC2=S)c1,1,3%,-24%,9%,24%,0%
c1coc(CNc2nc(-c3cccs3)nc3ccccc23)c1,x,x,-30%,x,x,x
O=C(O)c1ccccc1/C=N/Nc1ccc(S(=O)(=O)N2CCCC2)cc1[N+](=O)[O-],-2,u,-35%,-2%,-15%,-11%
CCN1CCCC1CNC(=O)c1ccc(Sc2ccccc2Cl)c([N+](=O)[O-])c1 (stereo not drawn),10,28µM*,u,-21%,-12%,-3%
Nc1nnc(CC(=O)N/N=C/c2ccc(-c3ccccc3)o2)s1,-4,u,-29%,15%,34%,-7%
CCCCCCc1cc2cc(C(=O)NC)c(=N)oc2cc1O,-9,0%,-5%,48%,u,3.4µM*
SMILES,PI5P4Ka inh,BAZ2B block,JMJD2A Tudor inh,HP1b chromo inh,GCN5L2 inh,PLK1 PBD inh
Cc1ccc(NC(=O)C(=O)NNC(=O)c2ccccc2C)cc1Cl,8,-4%,-12%,42%,-8%,-4%
COc1ccc(-c2cc(CC3(C(=O)O)CCN(C(=O)OC(C)(C)C)CC3)on2)c(OC)c1,2,-38%,-14%,61%,3%,-27%
S=C(NCCc1ccccc1)NCCc1ccccc1,5,-7%,-20%,11%,-6%,-7%
Cc1ccc(S(=O)(=O)NC(C)(C)C)cc1C(=O)OCC(=O)N1CCCC1=O,-6,10%,-10%,20%,u,-2%
CCOc1cc(CNc2ccc(S(N)(=O)=O)cc2)cc(Cl)c1OC,2,-3%,-14%,-4%,-2%,-4%
Cc1c(C(=O)OCc2ccccc2)[nH]c2c1C(=O)CC(c1ccco1)C2 (stereo not drawn),-51*,50µM*,25µM*,71µM*,-16%,u
COc1ccc(-c2cn3nc(N4CCC(C(=O)Nc5ccccc5OC)CC4)sc3n2)cc1,x,-1%,-13%,24%,-9%,x
CC=CC1OCC(CC)C(CCC)O1 (stereo not drawn),14,x,-10%,25%,x,4%
Cn1c(N)c(C(=O)COC(=O)CSc2ccc3ccccc3c2)c(=O)n(C)c1=O,0,-2%,-13%,17%,-8%,-10%
O=S(=O)(Nc1nc2ccccc2nc1N1CCc2ccccc2C1)c1ccc(Cl)cc1,11,4%,3%,64%,-16%,21µM*
CCOc1cc(/C=C(\C#N)c2[nH]nc(N)c2C#N)ccc1O,-65*,-34%,-33%,22%,-8%,5%
O=C(Nc1ccccc1Cl)N1CCC2(CC1)Oc1ccccc1C(=O)N2Cc1ccc(F)cc1,x,-5%,-4%,21%,-6%,x
N=C1C(c2ccccc2)=C(O)CN1CCCO,2,-4%,-21%,10%,-4%,24µM*
CC12CCCC(CC(=O)O)(C1)NC(=O)C2 (stereo not drawn),-3,x,-2%,16%,x,-6%
Cc1ccc2c(Cl)cc(Cl)c(OCC(=O)NCc3ccco3)c2n1,x,40µM*,x,x,u,x
N#CC1=C(S)N(c2ccc(F)cc2)C(c2cccs2)NC1=O (stereo not drawn),-3,5%,-20%[57.1 µM],38%,2%,-16%
C=CC(C)(C)c1c(O)c(CC=C(C)C)c(O)c2c(=O)c3ccc(O)c(O)c3oc12,-12,x,50µM*,-15%,x,7%
CC1=C(/C=C/C(C)=C/C=C/C(C)=C/C(=O)O)C(C)(C)CCC1,-1,u,-20%,25%,32µM*!,u
COc1ccc(Cn2ccc3nc(C)c(C(=O)Nc4cc(C)cc(C)c4)cc3c2=O)cc1,x,-11%,-7%,23%,-9%,x
CC(=O)Nc1ccc(C(=O)CSc2nnc(Cn3nnc4ccccc43)n2C)cc1,x,4%,56µM*,10%,-9%,-11%
Cc1cccc(-n2c(SCC(N)=O)nnc2-c2ccccn2)c1C,1,18µM*,79µM*,13%,-8%,-1%
